This is a sample that favours compounds with a hit; in the whole collection about 11% have one here.
PLK1 PBD block = qHTS for Inhibitors of PLK1-PDB (polo-like kinase 1 - polo-box domain): Primary Screen. Serine/threonine-protein kinase PLK1 (Homo sapiens), P53350. Plk1 PBD binding of FITC phosphopeptide, fluorescence polarization. Potency, µM, for inactives: max response, negative = inhibition, most hits filed as inhibitors. actives 2.8% (n = 360,000); further: series mostly up to about 57 µM; on the % scale 0 is the no-effect control and ±100 the full control effect; nearly all actives have a fitted effect of over 65% in size
HP1b chromo inh = HTS for Inhibitors of HP1-beta Chromodomain Interactions with Methylated Histone Tails. Potency, µM (highest dose often 114 µM), for inactives: at the highest dose activity change, negative = inhibition, most hits filed as inhibitors. actives 0.56% (n = 390,000). Chromobox protein homolog 1 (Homo sapiens), P83916. AlphaScreen HP1-beta / biotin-H3K9me3 peptide binding. AID 540317, 2011; further: nearly all actives have a fitted effect of over 70% in size
Target sequence (P83916 whole entry, looked up): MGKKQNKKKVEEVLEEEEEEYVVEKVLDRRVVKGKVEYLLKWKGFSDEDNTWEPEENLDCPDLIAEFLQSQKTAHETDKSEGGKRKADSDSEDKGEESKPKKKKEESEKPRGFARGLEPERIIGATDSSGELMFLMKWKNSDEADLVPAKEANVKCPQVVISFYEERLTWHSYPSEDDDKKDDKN
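AlphaScreen: HP1-beta (50 nM) preformed 30 min with biotin-H3(1-18)K9me3 peptide (50 nM) in PBS pH 7.4, 0.01% Tween-20. Compound added for 30 min at RT, then streptavidin donor/nickel chelate acceptor beads (10 ug/mL) for 30 min.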
G9a inh = qHTS Assay for Inhibitors of Histone Lysine Methyltransferase G9a; G9a H3K9 monomethylation, AlphaScreen, 2 h; Potency, µM (doses to about 102 µM), for the others: at the top dose activity, negative = inhibition, usual class: inhibitors; actives 8.8% (n = 350,000); further: on the % scale 0 is the no-effect control and ±100 the full control effect; nearly all actives have a fitted effect of over 75% in size
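Step 1: enzyme (final 20 nM) with compound, 15 min RT. Step 2: substrate peptide 500 nM and SAM 20 uM, 2 h RT. Step 3: anti-H3K9me1 antibody and AlphaScreen beads, 10 min, then plate read.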
JMJD2A Tudor inh = qHTS Assay for Inhibitors of JMJD2A-Tudor Domain. Lysine-specific demethylase 4A (Homo sapiens), O75164. AlphaScreen JMJD2A-Tudor / H3K4me3 peptide binding. Potency, µM (titrated, usually from 114 µM), for inactives: at the highest dose activity change, negative = inhibition, actives largely listed as inhibitors. actives 4.4% (n = 390,000); further: on the % scale 0 is the no-effect control and ±100 the full control effect; nearly all actives have a fitted effect of over 50% in size
VDR inhibitor = Inhibitors of the vitamin D receptor (VDR): qHTS. Potency, µM, inactives show max response, negative = inhibition, hits mostly inhibitors. AID 504847, 2011. actives 0.93% (n = 400,000). VDR-SRC2-3 peptide fluorescence polarization, 2 h. Vitamin D3 receptor (Homo sapiens), P11473; further: on the % scale 0 is the no-effect control and ±100 the full control effect
Target sequence (P11473 whole entry, looked up): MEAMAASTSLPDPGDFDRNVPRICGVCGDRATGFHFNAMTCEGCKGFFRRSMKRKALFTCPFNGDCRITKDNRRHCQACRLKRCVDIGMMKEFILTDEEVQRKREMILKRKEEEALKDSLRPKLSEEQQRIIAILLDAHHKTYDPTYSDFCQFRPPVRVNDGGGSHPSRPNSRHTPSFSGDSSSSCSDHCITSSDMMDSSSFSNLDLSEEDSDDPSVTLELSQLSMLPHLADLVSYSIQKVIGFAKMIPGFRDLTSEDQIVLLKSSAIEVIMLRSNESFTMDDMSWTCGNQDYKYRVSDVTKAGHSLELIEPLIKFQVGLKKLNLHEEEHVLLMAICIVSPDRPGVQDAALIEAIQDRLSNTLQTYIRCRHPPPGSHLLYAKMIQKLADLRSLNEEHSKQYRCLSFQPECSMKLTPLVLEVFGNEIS
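VDR–SRC2-3 interaction, FP format. Cmpds 23 nl via pintool, brief spin, 2 h ambient incubation.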
BAZ2B inh = qHTS Assay for Inhibitors of BAZ2B; actives 4.4% (n = 360,000); Bromodomain adjacent to zinc finger domain protein 2B (Homo sapiens), Q9UIF8; Potency, µM (highest dose often 114 µM), without a hit: at the top dose activity change, negative = inhibition, actives largely listed as inhibitors; AlphaScreen BAZ2B-H3K14Ac peptide displacement; AID 504333, 2011; further: on the % scale 0 is the no-effect control and ±100 the full control effect; nearly all actives have a fitted effect of over 60% in size
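BAZ2B (50 nM) with biotin-H3(5-23)K14Ac peptide (50 nM) in PBS pH 7.4, 0.01% Tween-20, preformed 30 min, then compound 30 min at room temperature; top concentration 110uM. AlphaScreen streptavidin donor/nickel chelate acceptor beads (10 ug/mL final), 20 min dark, signal read.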
Starred values were filed as active, the others as inactive; ? = inconclusive; / = no result given; [ ] = another dose, or the depositor's remark. The call rests on the fitted dose curve; in most records, active means well fitted curve in the direction sought with a large enough effect; inconclusive means small, poorly fitted or top-dose-only effect, or another doubt; inactive means no such curve, though single readings can be large; an effect the other way counts as inactive or inconclusive. Potency means the concentration at half of the fitted maximal effect.

SMILES	PLK1 PBD block	HP1b chromo inh	G9a inh	JMJD2A Tudor inh	VDR inhibitor	BAZ2B inh
COc1ccc(CC(=O)NNC(=O)c2cc(C)[nH]n2)cc1	0.7%	14.8%	22.1%	?	10.8%	-15.8%
c1nc(NC2CC2)c2cc(-c3ccoc3)ccc2n1	/	/	7.3%[0.501 µM]	/	39.8µM*	/
Cc1cc(NC(=O)c2ccc(NC(=O)CCS(=O)(=O)c3cccs3)cc2)ccc1Br	/	24.1%	5.6%[59 µM]	-4.4%	-12.6%	1.5%
CC(C)CN1C(=O)CN(S(C)(=O)=O)CC1(C)C(=O)NC(C)C (stereo unspecified)	5.4%	/	/	/	/	/
CCOc1ccc(/C=C2\SC(=S)N(CC(=O)NCCCN3CCOCC3)C2=O)cc1	-8.9%	-25.5%	?	?	3.8%	-30.6%
Cc1ccccc1N(CC(=O)NCc1ccco1)C(=O)CCC(=O)Nc1nccs1	1.0%	19.5%	5.6%	-3.7%	3.8%	-2.9%
Cc1sc2nc(CN3CCOCC3)nc(N3CCC(C(N)=O)CC3)c2c1C	-7.7%	53.1%	-11.2%[59 µM]	-27.5%[57.1 µM]	7.1%	12.6%
Cn1c(N=Nc2ccccc2)nc2ccccc21	6.4%	?	?	?	-12.3%	50.1µM*
CCCCOc1ccc(C2/C(=C(\O)c3ccc4c(c3)OCCO4)C(=O)C(=O)N2CCCN2CCOCC2)cc1 (stereo unspecified)	-7.7%	-2.1%	?	-29.5%	7.9%	-35.8%
O=C(COc1ccccc1C(=O)N/N=C\c1ccc(O)c(O)c1)N/N=C/c1ccc(O)c(O)c1	-13.5%	7.94µM*	?	2.24µM*	8.0%	1.58µM*
COc1cccc(NC(=O)CCS(=O)(=O)c2ccc(Br)cc2)c1	-15.7%	37.2%	10.7%	-11.7%	-10.2%	1.0%
COc1cccc(-c2cc(C(F)(F)F)c(C#N)c(=O)[nH]2)c1	23.8µM*	26.3%	3.9%	?	70.8µM*	10.1%
S=C(NCc1ccco1)Nc1ccc(Oc2ccccc2)cc1	16.8µM*	?	/	-23.2%	-14.4%	?
Cc1c(NC(=O)CN2C(=O)NC(C)(c3ccc(OC(F)F)cc3)C2=O)c(=O)n(-c2ccccc2)n1C (stereo unspecified)	-3.5%	19.7%	50.1µM*	0.0%	-10.8%	0.6%
COc1cc2nc(Nc3ccc(C)c(Cl)c3)nc(N)c2cc1OC	-14.7%	-22.1%	50.1µM*	-34.5%	22.6%	?
CC(=O)c1cccc(NC(=O)c2cc(-c3ccco3)nc3ccccc23)c1	-29.9%	-2.3%	50.1µM*	-25.4%	10.3%	-18.0%
CCOc1ccc(NC(=S)NCc2ccc3[nH]c(C)cc3c2)cc1	-24.4%	-14.5%	?	50.1µM*	1.8%	/
CCOc1ccc(NC(=O)c2ccc(NC(=O)CCS(=O)(=O)c3cccs3)cc2)cc1	/	29.5%	-3.5%[59 µM]	-8.2%	-8.9%	-3.7%
COC(=O)[C@@]12C[C@@H](CC(=O)NCC3CCCCC3)C(=O)N(CCc3ccc(OC)c(OC)c3)C1=CCC(C)(C)C2	-5.9%	/	/	/	/	/
NS(=O)(=O)c1ccc(CCNCc2ccccc2OCc2ccc(F)cc2)cc1	-5.6%	-0.3%	16.0%	-8.0%	-20.6%	-13.4%
COc1ccc(CCNC(=O)CN2CCCc3ccccc32)cc1OC	-4.9%	12.6%	56.2µM*	-24.3%	-2.1%	-44.7%
Cc1cccc2sc(NC(=O)c3cccc(S(=O)(=O)N4CCc5ccccc54)c3)nc12	-1.8%	12.5%	10.7%[59 µM]	-27.1%	13.2%	-1.5%
O=[N+]([O-])C1=CC=C2C(=NC3(CCCCC3)N2O)C1=NC1CCCCC1	-12.0%	12.6µM*	/	?	8.8%	3.16µM*
COc1cc(C2CC(=O)Oc3c(C(CCN4CCN(c5ccccc5)CC4)c4ccc(N(C)C)cc4)c(OC)cc(OC)c32)cc(OC)c1OC (stereo unspecified)	-8.8%	?	?	8.91µM*	-13.7%	7.94µM*
c1ccn2cc(C34CC5CC(CC(C5)C3)C4)nc2c1	-11.5%	-10.7%	-41.7%	-14.7%	-4.7%	-29.0%
SMILES	PLK1 PBD block	HP1b chromo inh	G9a inh	JMJD2A Tudor inh	VDR inhibitor	BAZ2B inh
CC(=O)NC1C(=O)N(CCc2ccccc2)c2ccc(Br)cc21 (stereo unspecified)	-6.0%	23.6%	11.2µM*	-22.2%	4.6%	-3.1%
COc1cc(C(=O)N/N=C/c2ccc(OC)c(CN3CCN(c4ccc(F)cc4)CC3)c2)ccc1O	-9.0%	-13.7%	?	44.7µM*	-3.8%	-70.2%
COc1ccc(CN(CCO)CCO)cc1[N+](=O)[O-]	?	12.3%	2.1%[59 µM]	-3.4%	-1.4%	5.3%
Cc1[nH]n2c(=O)cc(-c3ccc(Cl)cc3)nc2c1-c1ccccc1	/	-3.7%	4.1%[59 µM]	?	-14.3%	31.6µM*
O=C(NN1CCOCC1)c1ccc(Cl)cc1[N+](=O)[O-]	-4.6%	15.4%	19.0%	-8.9%	10.1%	-3.5%
CC(C)(C)NCC(O)COc1ccccc1C1CCCC1 (stereo unspecified)	-22.2%	13.2%	-20.9%[59 µM]	-16.5%	-17.2%	6.4%
Cc1nonc1NC(=O)CSc1nc2ccccc2[nH]1	-7.8%	21.9%	-31.1%	-7.6%	-4.6%	-15.2%
CCOc1ccc(NC(=O)CSc2nnc(CCNC(=O)c3ccc(OC)cc3)n2C)cc1	-8.3%	11.6%	23.2%	-3.7%	-7.0%	6.3%
CC(C)(C)CC(=O)NC(=S)NCc1ccco1	3.5%	25.2%	-10.2%	-5.5%	-12.2%	?
CSc1ncc(C(=O)O)n1-c1ccc(F)cc1	-6.2%	20.3%	-46.9%	-21.6%	9.5%	-3.0%
CCN(CC(=O)Nc1ccccc1OC)C(=O)c1ccc(N(C)S(=O)(=O)c2ccc(C)cc2)cc1	0.3%	21.0%	-33.8%	-6.2%	2.1%	-1.5%
Cn1c2ccsc2c2cnn(Cc3ccccc3F)c(=O)c21	/	/	/	-24.0%	/	/
COc1ccccc1-c1ccccc1C1=CC(=O)CC(C)(C)C1=O	2.6%	/	/	/	/	/
COc1cc(NC(=S)N2CCCC(CO)C2)cc(OC)c1 (stereo unspecified)	21.2µM*	13.2%	?	6.9%	6.9%	-15.3%
CCOC(=O)c1sc2nc(SCC(=O)N(CC)CC)n(CCCN3CCCC3=O)c(=O)c2c1C	-2.6%	36.0%	15.4%[59 µM]	-21.1%	12.5%	79.4µM*
